According to PubChem BioAssay (NCI):
This is part of a sample that, as a whole, favours compounds with a hit. Of some 79,000 tested, about 15% had one in any assay. Unmarked numbers belong to inactive results. The source made the active and inactive calls. Rule as the data show it: active = growth inhibition above about 70%; inactive = the rest.

Assay: NCI Yeast Anticancer Drug Screen. Data for the sgs1 mgt1 strain (AID 161);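 also: 0% = growth of cultures given vehicle only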
Settings: S. cerevisiae sgs1 mgt1 strain, at 50.0 µM (retest, dose inferred, filed as 5.0), stronger effect = higher value
Outline: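 Inhibition of yeast growth, normalised to vehicle-treated controls, is reported for a strain bearing genetic alterations in DNA damage repair.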

Structure (SMILES) | growth inhibition
Cc1cccc2c1C1c3c(C)cccc3C(O)CC1CC2O (stereo not drawn) | 45%
CC(C)c1cc2c(cc1O)C(O)C1(O)CCCC(C)(C)[C@H]1CC2 (stereo partly drawn) | 99% (active)
C/C=C/c1ccc(OCC(=O)O)c(OC)c1 | 1%
Nc1ccc(S(=O)(=O)NCc2nccs2)cc1 | 53%
N#CC(NNC(=O)c1ccccc1O)c1c(O)ccc2ccccc12 (stereo not drawn) | 50%
Oc1ccc(Cl)cc1Cc1cc(Cl)cc(Cc2cc(Cl)ccc2O)c1O | 98% (active)
O=C1CN(CCN2CCOCC2)CC(=O)N2Cc3ccccc3CN12 | 41%
CC1CCC(SC2CC(=O)CCC2=O)CC1 (stereo not drawn) | 99% (active)
Clc1ccc(OCC2CO2)c(Cl)c1 (stereo not drawn) | 82% (active)
CN=C(N)N/N=C(\C)c1ccc2c(ccc3ccccc32)c1 | 99% (active)
Cc1cc(O)c(/C=N/c2nc(-c3cccc([N+](=O)[O-])c3)cs2)c(=O)o1 | 100% (active)
COc1cccc2c1OC(c1ccc(Cl)cc1)C([N+](=O)[O-])=C2 (stereo not drawn) | 96% (active)
COc1ccc(C(=O)C2C(=O)C(=O)OC2C2OC(=O)C(=O)C2C(=O)c2ccc(OC)cc2)cc1 (stereo not drawn) | 2%
CCCCCCCCCCCCCCCCOc1ccc(S(=O)(=O)N/N=c2/sc3ccc(S(=O)(=O)O)cc3n2C)cc1C(=O)O | 76% (active)
O=C(Nc1ccc(F)cc1)N1CCCCC1 | 42%
C[CH2][Sn]([CH2]C)([O]C(=O)c1cc(OC)c(OC)c(OC)c1)[O][Sn]([CH2]C)([CH2]C)[O]C(=O)c1cc(OC)c(OC)c(OC)c1 | 85% (active)
C/C(O)=C(/C=N/C(=S)Nc1ccc(S(N)(=O)=O)cc1)C(=O)Nc1ccccc1C | -2%
CC(C)CC(N)C(=O)NNc1ccccc1 (stereo not drawn) | 97% (active)
CCC(C(c1ccc(Cl)cc1)c1ccc(Cl)c(Cl)c1)[N+](=O)[O-] (stereo not drawn) | 12%
O=C(O)c1nc2cc(C(F)(F)F)ccc2nc1Nc1ccc(F)cc1 | 60%
Nc1nc(-c2ccccn2)cc2cc(Cl)ccc12 | 99% (active)
CC1(c2ccccc2)NC(=O)N(CC(=O)N(c2ccccc2)c2ccccc2)C1=O (stereo not drawn) | 30%
O/N=C(/Cc1ccccc1)c1ccc2c(c1)OCO2 | 3%

Same assay, conditions: S. cerevisiae sgs1 mgt1 strain, at 50.0 µM, stronger effect = higher value

Structure (SMILES) | growth inhibition
CCCCCC(C1SC(=S)NC1=O)C1SC(=S)NC1=O (stereo not drawn) | 95% (active)
CC(C)C1=CC2=CC(=O)C3C(C)(C)CCCC3(C)C2=C(O)C1=O (stereo not drawn) | 90% (active)
CCOC(=O)C[n+]1c(C)sc2ccccc21 | 37.6%
OCc1c(-c2cccc3ccccc23)sc(-c2cccc3ccccc23)c1CO | 86.8% (active)
CC1=C(C#N)C(=O)OC1(C)C(CC(=O)c1ccccc1)c1ccccc1 (stereo not drawn) | 4.45%
O=c1oc2c3ccc4ccccc4c3n(CCCN3CCCCC3)c2c2ccccc12 | 87.4% (active)
Cc1cc(NC(=S)SCc2ccc(F)cc2)ccc1Br | 91.8% (active)
Cc1ccc(C2C(O)=C(c3ccccc3)Sc3ccc(C)cc32)cc1 (stereo not drawn) | 77% (active)
COC(=O)/C=C1/OC(c2ccccc2)=CC1=O | 57%
COc1ccccc1NC(=O)CC(=O)N1N=C(c2ccccc2)C(N=Nc2ccc(Cl)cc2)C1=O (stereo not drawn) | -2%
CC(=O)NC1=C(Nc2ccc(-c3ccc(NC4=C(NC(C)=O)C(=O)c5ccccc5C4=O)cc3)cc2)C(=O)c2ccccc2C1=O | 99.5% (active)
CCCCCCC(O)CCOC(C)=O (stereo not drawn) | -2.15%
CCn1nc(-c2ccccc2)c2c1N(C)c1ccccc1-n1c(-c3ccccc3)nnc1-2 | 99.2% (active)
CC1(CCC(=O)O)c2ccc3ccccc3c2Oc2c1ccc1ccccc21 | 96% (active)
CCN1/C(=C\c2cc(C)nc(-c3ccccc3)[n+]2C)C=Cc2ccccc21 | 98.7% (active)
Cc1ccccc1N1C(=O)c2ccccc2C1=O | 90.1% (active)
O=C(Oc1ccccc1)C1CCCCC1C(=O)Oc1ccccc1 (stereo not drawn) | 30.4%
Cc1cccc2c1C1c3c(C)cccc3C(O)CC1CC2O (stereo not drawn) | 42.4%
CC(C)c1cc2c(cc1O)C(O)C1(O)CCCC(C)(C)[C@H]1CC2 (stereo partly drawn) | 93% (active)
C/C=C/c1ccc(OCC(=O)O)c(OC)c1 | 98.2% (active)

Structure (SMILES) | growth inhibition
Nc1ccc(S(=O)(=O)NCc2nccs2)cc1 | 28.4%
N#CC(NNC(=O)c1ccccc1O)c1c(O)ccc2ccccc12 (stereo not drawn) | 61.9%
Oc1ccc(Cl)cc1Cc1cc(Cl)cc(Cc2cc(Cl)ccc2O)c1O | 97.5% (active)
O=C1CN(CCN2CCOCC2)CC(=O)N2Cc3ccccc3CN12 | 66.5%
CC1CCC(SC2CC(=O)CCC2=O)CC1 (stereo not drawn) | 92% (active)
Clc1ccc(OCC2CO2)c(Cl)c1 (stereo not drawn) | 92.2% (active)
CN=C(N)N/N=C(\C)c1ccc2c(ccc3ccccc32)c1 | 90.8% (active)
Cc1cc(O)c(/C=N/c2nc(-c3cccc([N+](=O)[O-])c3)cs2)c(=O)o1 | 51.2%
COc1cccc2c1OC(c1ccc(Cl)cc1)C([N+](=O)[O-])=C2 (stereo not drawn) | 87.6% (active)
COc1ccc(C(=O)C2C(=O)C(=O)OC2C2OC(=O)C(=O)C2C(=O)c2ccc(OC)cc2)cc1 (stereo not drawn) | -8.2%
CCCCCCCCCCCCCCCCOc1ccc(S(=O)(=O)N/N=c2/sc3ccc(S(=O)(=O)O)cc3n2C)cc1C(=O)O | 76% (active)
O=C(Nc1ccc(F)cc1)N1CCCCC1 | 36.9%
C[CH2][Sn]([CH2]C)([O]C(=O)c1cc(OC)c(OC)c(OC)c1)[O][Sn]([CH2]C)([CH2]C)[O]C(=O)c1cc(OC)c(OC)c(OC)c1 | 23.6%
C/C(O)=C(/C=N/C(=S)Nc1ccc(S(N)(=O)=O)cc1)C(=O)Nc1ccccc1C | 68.8%
CC(C)CC(N)C(=O)NNc1ccccc1 (stereo not drawn) | 88.6% (active)
CCC(C(c1ccc(Cl)cc1)c1ccc(Cl)c(Cl)c1)[N+](=O)[O-] (stereo not drawn) | 14.1%
O=C(O)c1nc2cc(C(F)(F)F)ccc2nc1Nc1ccc(F)cc1 | 74.7% (active)
Nc1nc(-c2ccccn2)cc2cc(Cl)ccc12 | 7.55%
CC1(c2ccccc2)NC(=O)N(CC(=O)N(c2ccccc2)c2ccccc2)C1=O (stereo not drawn) | 33.5%
O/N=C(/Cc1ccccc1)c1ccc2c(c1)OCO2 | -2.4%
